Data on 23 compounds can be found in PubChem BioAssay (Tox21).

Values joined by “and” are separate entries in the source; they are usually repeats but may differ in a detail not shown here. Equal values may be shown once. Records with an inconclusive call do not appear. Active and inactive are the calls of the source. Unless noted, the call rests on the fitted dose curve; in most records, active means well fitted curve in the direction sought with a large enough effect in the repeat runs; inconclusive means weak or mixed curves; inactive means no such curve, though single readings can be large; an effect the other way counts as inactive or inconclusive.

A short description of assay [1]: qHTS assay for small molecule agonists of the p53 signaling pathway (AID 651631; calls by dose curve; further: nearly all actives have a fitted effect of over 15% in size; further: potency means the concentration at half of the fitted maximal effect). A digest of the protocol:
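p53RE-bla HCT-116 cells; compounds 16 h, 37 °C; LiveBLAzer B/G FRET substrate 2 h RT; fluorescence intensity read-out, qHTS format.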
Background: qHTS replaces the single test concentration by a dilution series.

The nature of assay [2]: qHTS assay for small molecules that induce genotoxicity in human embryonic kidney cells expressing luciferase-tagged ATAD5 (AID 651632). Further: nearly all actives have a fitted effect of over 15% in size. In short, it runs like this:
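Increased luciferase signal from ATAD5-tagged reporter cells indicates DNA-damage-driven ATAD5 induction. HEK293T cells are treated for 16 hr at 37C before detection with Amplite.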

A short description of assay [3]: qHTS assay for small molecule agonists of the p53 signaling pathway - cell viability (AID 651633; calls by dose curve;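 further: p53RE-bla HCT reporter cells with a stable beta-lactamase p53 reporter; series mostly up to about 83 µM; nearly all actives have a fitted effect of over 30% in size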). In short, it runs like this: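 Viability counter-read: CellTiter-Glo luminescence (30 min, room temperature) in the same p53RE-bla plates. These plates had been exposed to compounds for 16 h at 37 C.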
Assay [4] can be described thus: qHTS assay for small molecules that induce genotoxicity in human embryonic kidney cells expressing luciferase-tagged ATAD5 - cell viability (AID 651634; calls by dose curve; further: nearly all actives have a fitted effect of over 25% in size; further: potency means the concentration at half of the fitted maximal effect). In short, it runs like this:
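Cytotoxicity counterscreen in HEK293T cells bearing an ATAD5-luciferase reporter: live-cell protease activity measured by CellTiter-Fluor fluorescence after 15.5 hr compound exposure.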

Assay [5] can be described thus: qHTS assay for small molecule disruptors of the mitochondrial membrane potential - cell viability (AID 720634; calls by dose curve;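 further: human HepG2 liver cancer cells; series mostly up to about 83 µM; nearly all actives have a fitted effect of over 20% in size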). In short, it runs like this: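 After overnight attachment at 37 C, HepG2 cells received compound or DMSO vehicle for 1 hr. Viability is then taken from ATP-driven luminescence following a 30 min room-temperature CellTiter-Glo step.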
Assay [6] is described as follows: qHTS assay to test for compound auto fluorescence at 590 nm (red) in HepG2 cells (AID 720674). In short, it runs like this: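 We screened compounds on adherent HepG2 cells, incubating them for an hour at 37 C in 5% CO2 before reading emission at 590 nm under 540 nm excitation; values reflect equivalence to Rose Bengal sodium fluorescence.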
A short description of assay [7]: qHTS assay to test for compound auto fluorescence at 535 nm (green) in HepG2 cells (AID 720675).
Assay [8] in a line: qHTS assay to test for compound auto fluorescence at 590 nm (red) in HEK293 cells (AID 720679). A digest of the protocol:
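We plated HEK293 cells in 10% dialyzed FBS medium, let them adhere for 4-5 hr, then added 23 nL compound. Overnight at 37C and 5% CO2 preceded fluorescence measurement at 540/590nm.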

Assay [9] can be described thus: qHTS assay for small molecule disruptors of the mitochondrial membrane potential (AID 720635). Further: potency means the concentration at half of the fitted maximal effect. In short, it runs like this:
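Mitochondrial membrane potential tracked with Mito-MPS dye, red aggregates (ex 540/em 590 nm) against green monomers (ex 490/em 535 nm). Compound treatment 1 hr at 37C, dye 30 min in HepG2.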

Assay [10] is described as follows: qHTS assay to test for compound auto fluorescence at 460 nm (blue) in HEK293 cells (AID 720678). Further: potency means the concentration at half of the fitted maximal effect. A digest of the protocol:
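Triamterene serves as the blue fluorophore standard. Compound signal at 405/460 nm is read in HEK293 wells (2,000 cells, 10% dialyzed FBS) after overnight treatment at 37C.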
Tags describe the fitted curve by direction and shape or compound fluorescence and quenching.

Consider `CC1=C(C=O)C(C)(C)CC=C1`, for which the Potency result in assay [1], in assay [2], in assay [3], in [4], in assay [5] and in assay [7] was “inactive” each time. Moreover, the result in assay [6] and in assay [8] was inactive.

Take `CN1C(=O)c2ccc([N+](=O)[O-])cc2C1=O`: the Potency result in assay [1], in assay [2], in assay [3], in assay [4], in assay [5] and in [7] was “inactive” throughout. The Potency result in assay [10] was “inactive”. Moreover, in assay [9], the Potency is 61.1 µM (active). Also, the result in [6] and in [8] was inactive.

As for `C=CS(=O)(=O)O`, the Potency result in assay [1], in assay [2], in assay [3], in assay [4], in [5] and in assay [7] was “inactive” throughout. Moreover, the Potency result in assay [10] was “inactive”. The call in assay [6] and in assay [8] was inactive.

`CCN(CC)C(=O)Nc1ccc(OCC(O)CNC(C)(C)C)c(C(C)=O)c1` (configuration not stated): the Potency entry in [1], in [2], in assay [3], in [4], in assay [5] and in [7] was “inactive” each time. Moreover, the Potency result in assay [10] is “inactive”. For the same compound, the compound was called inactive in assay [6] and in [8].

Regarding `CNC1(C)C2CCC(C2)C1(C)C` (configuration not stated), the Potency entry in assay [1], in assay [2], in assay [3], in [4], in assay [5] and in assay [9] was “inactive” in each case. The Potency result in [7] was “inactive”. Further, the compound was classed as inactive in [6] and in assay [8].

In the case of `CCn1cc(C(=O)O)c(=O)c2cc(F)c(N3CCNC(C)C3)c(F)c21` (configuration not stated), the Potency result in assay [1], in assay [2], in [3], in [4], in assay [5] and in assay [9] was “inactive” in each case. In addition, in [7], the Potency entry was “inactive”. Besides, the outcome in assay [6] and in assay [8] was inactive.

On to `Cc1cc(C2(c3cc(C)c(O)cc3C)OS(=O)(=O)c3ccccc32)c(C)cc1O`, for which the Potency result in assay [1], in assay [2], in [3], in assay [5] and in assay [7] was “inactive” in each case. Also, the Potency in [4] was 30.6 µM (active) and 17.2 µM (active). Besides, the compound was called inactive in [6] and in [8].

Consider `COc1cc(C(=S)N2CCOCC2)ccc1O`, for which the Potency entry in assay [1], in assay [2], in [3], in assay [4], in assay [5] and in [7] was “inactive” each time. Further, in assay [10], the Potency entry is “inactive”. Moreover, the compound was called inactive in [6] and in assay [8].

Take `O=C(O)CP(=O)(O)O`: the Potency result in [1], in assay [2], in assay [3], in assay [4], in assay [9] and in assay [7] was “inactive” throughout. Besides, in [10], the Potency entry was “inactive”. The compound was called inactive in [6] and in assay [8].

For `O=C(O)c1cn(-c2ccc(F)cc2)c2cc(N3CCNCC3)c(F)cc2c1=O`, the Potency entry in assay [1], in [2], in assay [3], in assay [4], in assay [5] and in [7] was “inactive” each time. The Potency entry in [10] is “inactive”. Moreover, the outcome in [6] and in [8] was inactive.

On to `CCc1ccc(C(c2ccc(CC)cc2)C(Cl)Cl)cc1`, for which the Potency result in assay [1], in assay [2], in assay [3], in assay [4], in assay [5] and in assay [7] was “inactive” throughout. Moreover, the Potency entry in assay [10] is “inactive”. The Potency in assay [9] is 49.3 µM (active) and 27.3 µM (active). Moreover, the outcome in [6] and in assay [8] was inactive.

In the case of `OCCN1CCNCC1`, the Potency entry in assay [1], in assay [2], in [3], in assay [4], in assay [5] and in [9] was “inactive” in each case. For the same compound, the Potency result in assay [7] and in assay [10] was “inactive” each time. Besides, the call in assay [6] and in [8] was inactive.

As for `c1cnc2cc3c(cc2n1)C1CNCC3C1`, the Potency result in assay [1], in [2], in assay [3], in assay [4], in [5] and in assay [9] was “inactive” in each case. The Potency entry in [7] and in [10] was “inactive” each time. The outcome in [6] and in [8] was inactive.

As to `C[N+]1([O-])CCOCC1`, the Potency entry in assay [1], in assay [2], in [3], in assay [4], in [5] and in [9] was “inactive” in each case. In addition, the Potency entry in [7] and in [10] was “inactive” throughout. Also, the outcome in assay [6] and in assay [8] was inactive.

Turning to `C=C(C)C1CC=C(C)C(OC(C)=O)C1` (configuration not stated), the Potency entry in assay [1], in [2], in [4], in assay [5], in assay [9] and in assay [7] was “inactive” in each case. In addition, in [10], the Potency result was “inactive”. For the same compound, the compound was called inactive in assay [6] and in assay [8].

As for `C=C(C)C(=O)O`, the Potency entry in assay [1], in assay [2], in assay [4], in [5], in assay [7] and in assay [10] was “inactive” each time. In addition, the result in assay [6] and in assay [8] was inactive.

For the compound `COC(c1ccccc1)(c1ccccc1)[C@H](Oc1nc(C)cc(C)n1)C(=O)O`, the Potency entry in assay [1], in [2], in assay [4], in assay [9], in [7] and in [10] was “inactive” throughout. In addition, the compound was called inactive in assay [6] and in assay [8].

Regarding `CC(C)C(=O)c1c(C(C)C)nn2ccccc12`, the Potency entry in [1], in [2], in [3], in [4], in [9] and in assay [7] was “inactive” throughout. The outcome in assay [6] and in assay [8] was inactive.

With `CC(C)(O)CCC(C)(C)O`, the Potency entry in assay [1], in assay [2], in assay [4], in assay [5], in [9] and in assay [7] was “inactive” each time. Besides, the compound was classed as inactive in assay [6] and in assay [8].

Turning to `Cc1cccc2n[nH]nc12`, the Potency result in assay [1], in assay [2], in assay [4], in assay [5], in [9] and in assay [7] was “inactive” each time. Besides, the Potency result in [10] is “inactive”. In addition, the compound was classed as inactive in assay [6] and in [8].

With `CCCCC/C=C/CC1CC(=O)OC1=O` (configuration not stated), the Potency entry in assay [1], in assay [2], in assay [3], in assay [4] and in assay [7] was “inactive” throughout. Moreover, the compound was called inactive in assay [6] and in assay [8].

In the case of `CCN(CC)c1ccc2c(C)cc(=O)oc2c1`, the Potency in assay [1] is 30.9 µM (active) and 27.3 µM (active); in assay [10], 39.8 µM [fluorescent] (active). Further, the Potency entry in assay [2], in [3], in [4] and in [7] was “inactive” in each case. Also, the compound was classed as inactive in assay [6] and in assay [8].

Regarding `CC1COc2c(N3CCN(C)CC3)c(F)cc3c(=O)c(C(=O)O)cn1c23` (configuration not stated), the Potency result in assay [1], in assay [2], in assay [3], in [4], in assay [7] and in assay [10] was “inactive” in each case. Further, the compound was called inactive in assay [6] and in [8].
